Results published in PubChem BioAssay AID1159580 (chemical genetic matrix, 2015).
Hit rate of the full screen: of about 5,500 compounds, about 2,000 (36%) were called active. Inconclusive results (about 18%) are left out. No stated cut-off is given here; in the data, active means normalized growth mostly below about 0.91 (no sharp cut-off); inconclusive means no clear call, values can overlap the other calls; inactive means mostly above about 0.92. The list shows a part of the results.

Test: chemical genetic growth profiling, strain panel (AID 1159580);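 further: tested at 20 µM; growth read once vehicle control cultures reached saturation at 30 °C; 1 = growth at the plate median or of vehicle wells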
Conditions: S. cerevisiae deletion strains, growth OD

Measured: normalized growth

CS/C(N)=N\N=C/c1c(F)cccc1Cl
inactive: locus YAL013W, strain DEP1, stronger effect = lower value 0.998 | locus YBR229C, strain ROT2, stronger effect = lower value 0.992 | locus YCL061C, strain MRC1, stronger effect = lower value 0.996 | locus YDL101C, strain DUN1, stronger effect = lower value 1 | locus YDR150W, strain NUM1, stronger effect = lower value 0.995 | locus YEL061C, strain CIN8, stronger effect = lower value 1 | locus YGR078C, strain PAC10, stronger effect = lower value 1.01 | locus YHR030C, strain SLT2, stronger effect = lower value 0.988 | locus YHR087W, strain rtc3, stronger effect = lower value 0.979 | locus YJL187C, strain SWE1, stronger effect = lower value 0.986 | locus YJR043C, strain POL32, stronger effect = lower value 0.992 | locus YJR075W, strain HOC1, stronger effect = lower value 0.991 | locus YLR039C, strain RIC1, stronger effect = lower value 1.1 | locus YLR058C, strain SHM2 (second series), stronger effect = lower value 0.998 | locus YLR085C, strain ARP6, stronger effect = lower value 1.08 | locus YLR262C, strain YPT6, stronger effect = lower value 1.03 | locus YML094W, strain GIM5, stronger effect = lower value 0.993 | locus YMR219W, strain ESC1, stronger effect = lower value 0.995 | locus YMR263W, strain SAP30, stronger effect = lower value 1.02 | locus YNL153C, strain GIM3, stronger effect = lower value 0.998 | locus YNL298W, strain CLA4 (second series), stronger effect = lower value 1.05 | locus YNL322C, strain KRE1, stronger effect = lower value 1 | locus YNR030W, strain Alg12, stronger effect = lower value 1.05 | locus YPL055C, strain LGE1, stronger effect = lower value 1 | locus YPL241C, strain CIN2, stronger effect = lower value 0.988 | locus YPR135W, strain CTF4, stronger effect = lower value 1.03
